A short description of assay [1]: optical density shifts of acrAB sulA E. coli – strain DRC41, OD650, 48 h, E. coli filamentation inducer project, primary screen (AID 1152).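 Further: E. coli MC1000 strain DRC41 lacking acrAB efflux pump and sulA.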 As to conditions: higher = more signal, called active from +8 up or from −8 down.
Assay [2] can be described thus: probe aLefty1 binding on compound microarray – biochemical, small-molecule microarray, 635/667 nm fluorescence, primary screen (AID 1153).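 Further: score merges spot fluorescence with signal-to-noise ratio from the scanned slide images.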 As to conditions: higher = more signal.
Assay [3] can be described thus: plasmodial surface anion channel blockers, osmotic lysis – cell-based, P. falciparum Indochina, OD700, 1 h, primary screen (AID 1154). As to conditions: P. falciparum Indochina infected RBC osmotic lysis, higher = more signal, called active from +8 up or from −8 down.
Assay [4] in a line: plasmodial surface anion channel blockers, osmotic lysis – cell-based, P. falciparum Indochina, OD700, 2 h, primary screen (AID 1155).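 Further: lysis reports solute entry through the parasite surface anion channel PSAC.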 To be noted: P. falciparum Indochina infected erythrocytes, higher = more signal, called active from +8 up or from −8 down.
Assay [5] is described as follows: changes in parasitized red cell lysis, either direction – P. falciparum Indochina, OD700, 3 h, PSAC antagonist project, primary screen (AID 1156). As to conditions: P. falciparum-infected erythrocytes, osmotic lysis, higher = more signal, called active from +8 up or from −8 down.
Assay [6] in a line: plasmodial surface anion channel blockers, osmotic lysis – cell-based, P. falciparum Indochina, OD700, 18 h, primary screen (AID 1157). As to conditions: P. falciparum Indochina infected erythrocytes, osmotic lysis OD700, 18 h; higher = more signal, called active from +8 up or from −8 down.
The nature of assay [7]: S6 kinase pathway phospho-S6 level changes – cell-based, A549, cytoblot, luminescence, serum-stimulated, primary screen (AID 1158).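 Further: serum-stimulated A549 lung adenocarcinoma cells; signal is phosphorylated S6 detected by cytoblot immunostaining with HRP secondary.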 As to conditions: 5 h, higher = more signal.
In assay [8] the target is NADPH oxidase 2 (Homo sapiens) (UniProt P04839). In words: compounds shifting NOX2 Amplex Red fluorescence – cell-based, HEK293-NOX2, PMA-stimulated, NOX inhibitor project, primary screen (AID 1159). Further: test concentration not given here. As to conditions: 45 min, higher = more signal, called active from +8 up or from −8 down.
Sequence of NADPH oxidase 2 (Homo sapiens) (P04839 whole entry, looked up): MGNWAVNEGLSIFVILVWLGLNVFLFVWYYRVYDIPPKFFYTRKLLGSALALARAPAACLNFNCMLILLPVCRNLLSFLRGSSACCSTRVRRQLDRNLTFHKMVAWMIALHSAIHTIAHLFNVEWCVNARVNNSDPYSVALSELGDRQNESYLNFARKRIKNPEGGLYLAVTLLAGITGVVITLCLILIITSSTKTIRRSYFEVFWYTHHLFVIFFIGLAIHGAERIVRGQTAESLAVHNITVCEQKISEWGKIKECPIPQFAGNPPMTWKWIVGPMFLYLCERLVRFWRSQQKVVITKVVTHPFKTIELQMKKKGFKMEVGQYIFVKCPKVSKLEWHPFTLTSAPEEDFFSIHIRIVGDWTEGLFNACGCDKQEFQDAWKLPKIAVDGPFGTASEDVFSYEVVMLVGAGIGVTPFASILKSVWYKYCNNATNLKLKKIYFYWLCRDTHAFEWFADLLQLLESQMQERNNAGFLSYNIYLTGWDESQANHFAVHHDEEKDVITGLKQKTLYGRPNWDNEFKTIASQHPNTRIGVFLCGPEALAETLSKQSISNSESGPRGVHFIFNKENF
The target in assay [9] is NADPH oxidase 4 (Homo sapiens) (UniProt Q9NPH5). The assay can be described thus: compounds shifting NOX4 Amplex Red fluorescence – cell-based, HEK293-NOX4, tetracycline-induced, NOX inhibitor project, primary screen (AID 1160). As to conditions: HEK293-NOX4, Amplex Red H2O2 fluorescence, 45 min; higher = more signal, called active from +8 up or from −8 down.
Sequence of NADPH oxidase 4 (Homo sapiens) (Q9NPH5 whole entry, looked up): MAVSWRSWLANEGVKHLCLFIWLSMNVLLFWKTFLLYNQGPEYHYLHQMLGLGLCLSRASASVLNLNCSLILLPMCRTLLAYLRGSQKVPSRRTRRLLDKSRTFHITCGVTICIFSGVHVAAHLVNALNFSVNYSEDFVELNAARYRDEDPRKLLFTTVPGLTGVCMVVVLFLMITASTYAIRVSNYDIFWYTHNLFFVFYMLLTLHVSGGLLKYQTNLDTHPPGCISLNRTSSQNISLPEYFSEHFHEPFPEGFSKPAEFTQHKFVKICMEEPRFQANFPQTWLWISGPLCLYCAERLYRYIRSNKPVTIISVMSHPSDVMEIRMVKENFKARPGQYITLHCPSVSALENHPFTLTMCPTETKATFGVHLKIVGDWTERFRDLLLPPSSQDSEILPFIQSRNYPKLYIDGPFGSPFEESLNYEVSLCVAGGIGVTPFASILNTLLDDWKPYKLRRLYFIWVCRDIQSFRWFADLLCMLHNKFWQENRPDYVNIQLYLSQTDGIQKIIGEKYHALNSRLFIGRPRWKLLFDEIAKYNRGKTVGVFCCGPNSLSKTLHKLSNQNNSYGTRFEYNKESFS
For assay [10], the target named is NADPH oxidase 5 (Homo sapiens) (UniProt Q96PH1). The assay can be described thus: compounds shifting NOX5 Amplex Red fluorescence – cell-based, HEK293-NOX5, NOX inhibitor project, primary screen (AID 1161). As to conditions: HEK293-NOX5, ionomycin, 45 min, higher = more signal.
Sequence of NADPH oxidase 5 (Homo sapiens) (Q96PH1 whole entry, looked up): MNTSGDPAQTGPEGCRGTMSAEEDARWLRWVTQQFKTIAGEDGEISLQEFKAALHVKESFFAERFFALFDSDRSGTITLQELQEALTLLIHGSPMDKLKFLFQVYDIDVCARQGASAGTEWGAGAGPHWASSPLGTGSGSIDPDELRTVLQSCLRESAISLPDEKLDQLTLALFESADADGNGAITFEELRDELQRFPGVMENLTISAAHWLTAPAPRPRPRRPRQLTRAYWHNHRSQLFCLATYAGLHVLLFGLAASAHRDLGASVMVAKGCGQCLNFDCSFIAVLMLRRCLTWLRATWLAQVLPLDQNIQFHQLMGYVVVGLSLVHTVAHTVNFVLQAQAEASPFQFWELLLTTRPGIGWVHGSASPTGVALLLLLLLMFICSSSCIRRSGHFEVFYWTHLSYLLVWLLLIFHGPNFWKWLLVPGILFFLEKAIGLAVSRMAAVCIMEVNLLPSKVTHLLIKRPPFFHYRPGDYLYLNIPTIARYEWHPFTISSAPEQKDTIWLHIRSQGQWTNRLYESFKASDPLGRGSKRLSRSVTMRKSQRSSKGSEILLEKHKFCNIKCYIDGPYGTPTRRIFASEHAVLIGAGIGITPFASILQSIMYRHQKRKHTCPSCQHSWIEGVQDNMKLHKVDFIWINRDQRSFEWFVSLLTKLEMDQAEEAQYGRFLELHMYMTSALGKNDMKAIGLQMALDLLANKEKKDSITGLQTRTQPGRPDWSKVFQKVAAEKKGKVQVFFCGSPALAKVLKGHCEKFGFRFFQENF
Assay [11] is described as follows: compound effects on lung adenocarcinoma cell viability – A549, calcein-AM fluorescence, 48 h, basal, profiling panel (AID 1162). Further: test concentration not given here. As to conditions: higher = more signal.
The nature of assay [12]: compound effects on differentiated 3T3-L1 adipocyte viability – cell-based, 3T3-L1 adipocytes, calcein-AM fluorescence, 48 h, basal, profiling panel (AID 1163). Further: test concentration not given here. To be noted: 3T3-L1 adipocytes viability, higher = more signal.
Assay [13] in a line: compound effects on hepatocellular carcinoma cell viability – HepG2, calcein-AM fluorescence, 48 h, basal, profiling panel (AID 1164). Further: test concentration not given here. As to conditions: higher = more signal.
A short description of assay [14]: compound effects on multiple myeloma cell viability – MM1S, calcein-AM fluorescence, 48 h, basal, profiling panel (AID 1165).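 Further: viability of MM1S multiple myeloma cells under basal unstimulated conditions; test concentration not given here.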 To be noted: higher = more signal.
A short description of assay [15]: calcein-AM signal in unstimulated myeloma cells – cell-based, calcein-AM fluorescence, 48 h, PK04 Diversity Set, profiling panel (AID 1166).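 Further: cells grown under basal conditions without added stimulus; test concentration not given here.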 To be noted: RPMI8226 myeloma viability, higher = more signal.
Assay [16] in a line: JC-1 mitochondrial signal, unstimulated HepG2 cells – cell-based, JC-1 fluorescence, 24 h, 100 nL compound, profiling panel (AID 1167). Further: test concentration not given here. As to conditions: HepG2 mitochondrial potential, higher = more signal.
Assay [17] can be described thus: JC-1 mitochondrial signal, unstimulated adipocytes – cell-based, JC-1 fluorescence, 3T3-L1 adipocytes, 24 h, 100 nL compound, profiling panel (AID 1168). Further: test concentration not given here. To be noted: JC-1 mitochondrial fluorescence, higher = more signal, called active from +8 up or from −8 down.
Assay [18] in a line: JC-1 mitochondrial signal, unstimulated myeloma cells – cell-based, JC-1 fluorescence, RPMI8226, 24 h, 100 nL compound, profiling panel (AID 1169). Further: test concentration not given here. To be noted: JC-1 mitochondrial potential fluorescence, higher = more signal.
The nature of assay [19]: JC-1 mitochondrial signal, unstimulated MM1S myeloma – cell-based, JC-1 fluorescence, 24 h, 100 nL compound, profiling panel (AID 1170). Further: test concentration not given here. To be noted: MM1S mitochondrial potential, higher = more signal.
Assay [20] can be described thus: resazurin metabolic signal in A549 cells – cell-based, resazurin fluorescence, 24 h, PK04 Diversity Set, profiling panel (AID 1171). Further: test concentration not given here. As to conditions: A549 viability, higher = more signal, called active from +8 up or from −8 down. (Alamar Blue is a resazurin reagent that responds to reducing activity.)

Calls of active or inactive are those of the source.

As for `C=C[C@@H](OC)[C@H](OC(=O)Nc1ccc(SC)cc1)c1ccc(OCCO)cc1`, the z-score in [1] was -3.28 (inactive); in [3] it was 26.7 (active); in [4], 16.4 (active); in assay [5] it was 2.11 (inactive); in assay [6], 1.78 (inactive); in assay [7], 0.285. For the same compound, the z-score was 0.403 (inactive) in assay [8]; 0.357 (inactive) in assay [9]; 0.00434 in [10]; -0.568 in [11]; 0.222 in [12]; -0.587 in [13]. Moreover, the z-score in assay [14] is -2.08; in assay [15] it was -1.56; in assay [16], -2.68; in [17] it was 0.286 (inactive); in [18], -0.151; in [19] it was -0.333. Further, the z-score in [20] was -0.285 (inactive). Besides, in assay [2], the composite z-score came to 0.137.
Turning to `CO[C@H]1O[C@H](CO)[C@@H](OC(=O)c2ccc(Br)cc2)[C@@H]2OC(=O)[C@H](Cc3ccccc3)C/C=C/C[C@@H](Cc3ccccc3)C(=O)O[C@@H]12`, the z-score in assay [1] is 2.28 (inactive); in assay [3], 2.36 (inactive); in [4] it was -0.765 (inactive); in assay [5], -1.53 (inactive); in assay [6], -1.02 (inactive); in [7], 1.92. Also, the z-score in assay [8] is -4.18 (inactive); in assay [9], -0.416 (inactive); in [10], -1.82; in assay [11] it was 1.77; in [12], 0.863; in [13], 0.857. The z-score in [14] is -0.389; in assay [15], 0.0226; in [16], -0.0867; in assay [17] it was -1.37 (inactive); in assay [18] it was 0.796; in assay [19] it was -0.823. Further, the z-score in [20] is -1 (inactive). In [2], this compound yielded a composite z-score of -0.715.
As for `COc1cccc(/C=C(\C#N)C(=O)Nc2c(C)n(C)n(-c3ccccc3)c2=O)c1`, the z-score is 1.42 (inactive) in [1]; 2.13 (inactive) in assay [3]; -0.901 (inactive) in assay [4]; 0.381 (inactive) in assay [5]; -0.924 (inactive) in assay [6]; 1.06 in assay [7]. The z-score is -0.355 (inactive) in assay [8]; 0.139 (inactive) in assay [9]; 0.595 in assay [10]; 2.14 in assay [11]; 1.12 in assay [12]; 1.01 in assay [13]. Besides, the z-score in assay [14] was -0.485; in [15], 0.101; in assay [16] it was 0.778; in assay [17], 0.159 (inactive); in [18], 0.505; in assay [19], -0.535. Further, the z-score in assay [20] was -0.589 (inactive). Further, the composite z-score in assay [2] was -0.168.
`COC(=O)C1=CC(CCCO)=CC(C)N(Cc2cccc(OC(F)(F)F)c2)C=C1C(=O)OC` (stereo not given): the z-score in assay [1] was -0.0692 (inactive); in assay [3], 2.3 (inactive); in assay [4], 0.192 (inactive); in assay [5], 0.983 (inactive); in assay [6] it was 0.5 (inactive); in assay [7], -0.334. Moreover, the z-score in assay [8] is 0.159 (inactive); in assay [9], -0.317 (inactive); in [10] it was 0.859; in assay [11], 1.35; in assay [12] it was 0.0937; in assay [13], 0.966. Further, the z-score in assay [14] was 0.403; in assay [15], 0.286; in assay [16] it was 1.12; in [17] it was 0.612 (inactive); in assay [18], -0.0402; in assay [19], -0.645. For the same compound, the z-score in assay [20] was -0.149 (inactive). Besides, the composite z-score in assay [2] is 0.248.
